Measured values as given in PubChem BioAssay (NCATS).
Records with an inconclusive call do not appear. Entries that show only a call come without a potency. Calls of active or inactive are those of the source. The call rests on the fitted dose curve; in most records, active means well fitted inhibition curve with a large enough effect; inconclusive means small, poorly fitted or top-dose-only effect; inactive means flat fitted curve, though single readings scatter.

What follows are compounds tested against Glutathione peroxidase 1 (Homo sapiens) (UniProt P07203) (assay: Primary qHTS Assay for Inhibitors of Recombinant Selenoprotein Glutathione Peroxidase 1 (GPX1) (AID 1845191)). Settings: recombinant GPX1, GR-coupled NADPH fluorescence, 15 min; series mostly up to 27.7 µM.
Outline: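 GPX1 10 nM, GR 100 nM, GSH 1 mM, NADPH 0.5 mM, CHP 0.5 mM (final). 30-min cpd preincubation, RT. Ex340/Em450 read t=0, t=15 min.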
Further: nearly all actives have a fitted effect of over 65% in size.

Chain of Glutathione peroxidase 1 (Homo sapiens) (P07203 whole entry, looked up): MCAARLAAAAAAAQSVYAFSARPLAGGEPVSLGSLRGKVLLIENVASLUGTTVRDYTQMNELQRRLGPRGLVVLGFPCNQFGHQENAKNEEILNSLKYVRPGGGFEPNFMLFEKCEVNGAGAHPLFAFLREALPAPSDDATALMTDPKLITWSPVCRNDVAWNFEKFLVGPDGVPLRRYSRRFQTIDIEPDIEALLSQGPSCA

SMILES	Potency
CC/C=C/C(O)C(O)C1=C(C)C(=O)C2(O1)C(=O)NC(OC)(C(=O)c1ccccc1)C2O (configuration not stated)	inactive
COC(=O)C1=CO[C@@H](O[C@@H]2O[C@H](CO)[C@@H](O)[C@H](O)[C@H]2O)[C@@H]2[C@@H](C(=O)O)CC[C@H]12	inactive
CC1=CC23[C@H](C=C(C(=O)O)[C@@H]2COC(=O)[C@]3(O)CO)[C@@H]1C (some centres not stated)	inactive
O=C(O)C1(c2ccc(-c3ccc(Cl)c(Cl)c3)c(F)c2)CC1	inactive
Cc1[nH]c2ccccc2c1CC(=O)N[C@@H](Cc1ccccc1)C(=O)N(C)c1ccccc1	inactive
COC(=O)C1=COC(OC2OC(CO)C(O)C(O)C2O)C2C(C)CC(=O)C12O (configuration not stated)	inactive
C[C@H](/C=C/[C@@]1(O)[C@H](C)CC(=O)CC1(C)C)O[C@@H]1O[C@H](CO[C@@H]2OC[C@@H](O)[C@H](O)[C@H]2O)[C@@H](O)[C@H](O)[C@H]1O	inactive
C[C@@H]1CC[C@]2(C(=O)O)CC[C@]3(C)C(=CCC4[C@@]5(C)C[C@@H](O)[C@@H](O)C(C)(C)C5CC[C@]43C)C2[C@]1(C)O (some centres not stated)	inactive

Each compound was assayed against Phospholipid hydroperoxide glutathione peroxidase GPX4 (Homo sapiens) (UniProt P36969) (assay: Primary qHTS Assay for Inhibitors of Recombinant Selenoprotein Glutathione Peroxidase 4 (GPX4) (AID 1845192)). Settings: recombinant GPX4, GR-coupled NADPH fluorescence, 15 min; series mostly up to 27.8 µM.
Outline: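 qHTS, GR-coupled: GPX4 200 nM + cpd 30 min RT → GSH 1 mM, NADPH 0.5 mM, GR 100 nM → CHP 0.5 mM start; fluor 340/450 at t0 and t15 min; no-enzyme wells as control.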

Chain of Phospholipid hydroperoxide glutathione peroxidase GPX4 (Homo sapiens) (P36969 whole entry, looked up): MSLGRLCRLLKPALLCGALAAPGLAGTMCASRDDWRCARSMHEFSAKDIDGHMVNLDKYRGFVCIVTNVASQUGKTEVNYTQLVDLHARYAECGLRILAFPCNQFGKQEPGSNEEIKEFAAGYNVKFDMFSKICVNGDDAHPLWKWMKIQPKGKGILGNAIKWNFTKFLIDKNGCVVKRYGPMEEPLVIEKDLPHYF

SMILES	Potency
CC1=CC2=C(C)C(=O)[C@](C)(O)[C@H](O)C2=CO1	inactive
CC1(C)C2CC[C@@]34CC(CC[C@H]3[C@]2(C)CC[C@@H]1O[C@@H]1O[C@H](CO)[C@@H](O)[C@H](O)[C@H]1O)[C@](C)(O)C4 (some centres not stated)	inactive
COc1ccc2c(c1)N1C(=O)C[C@@]34C=CC[N@+]5([O-])CC[C@H]2[C@H](CC3)[C@@]145	inactive
COc1cncc(C#Cc2ccccn2)c1	inactive
CC1(C)CC[C@]2(C(=O)O[C@@H]3O[C@H](CO)[C@@H](O)[C@H](O)[C@H]3O)CC[C@]3(C)C(=CCC4[C@@]5(C)CC[C@H](O[C@H]6O[C@H](CO)[C@@H](O)[C@H](O[C@@H]7O[C@H](CO)[C@@H](O)[C@H](O)[C@H]7O)[C@H]6O)C(C)(C)C5CC[C@]43C)[C@@H]2C1 (some centres not stated)	inactive
CC1OC(OC2C(OC(=O)[C@]34CCC(C)(C)C[C@H]3C3=CCC5[C@@]6(C)CC[C@H](OC7OC(C(=O)O)C(O)C(O)C7O)C(C)(C)C6CC[C@@]5(C)[C@]3(C)CC4O)OC(CO)C2O)C(O)C(O)C1OC1OCC(O)C(O)C1O (some centres not stated)	inactive
N#CN1CCC[C@@H](n2nc(-c3ccc(Oc4ccc(F)cc4F)cc3)c(C(N)=O)c2N)C1	inactive
O=C(Nc1ccccc1)Nc1ccc(-c2ccc(C(=O)C3CCCC3C(=O)O)cc2)cc1 (configuration not stated)	inactive
C/C=C/C=C/C=C/C(=O)O[C@@H]1[C@@H](OC)C2=C(C(=O)N(C(CCC(=O)O)C(=O)O)C2)[C@@]2(C)CCCC(C)(C)[C@H]12 (some centres not stated)	inactive
N=C(N)c1ccc2nc(-c3cc(CC(=O)NC(CC(=O)O)C(=O)O)cc(-c4cc(S(N)(=O)=O)ccc4O)c3O)[nH]c2c1 (configuration not stated)	inactive
COc1ccccc1N1CCN(CCCCNC(=O)c2ccc(-c3cscn3)cc2)CC1	inactive
COc1cc(C(CO)C(OC2OC(CO)C(O)C(O)C2O)c2ccc(O)c(OC)c2)ccc1O (configuration not stated)	inactive
CC1=C2CC(O)(C(C)(C)O)C(O[C@@H]3O[C@H](CO)[C@@H](O)[C@H](O)[C@H]3O)CC(C)C2CC1=O (some centres not stated)	inactive
CC(O)/C=C/C1(O)C(C)C(O)C(O[C@@H]2O[C@H](CO)[C@@H](O)[C@H](O)[C@H]2O)CC1(C)C (some centres not stated)	inactive
CC(C)c1cc2c(c(O)c1O)[C@@]13CCCC(C)(C)C1[C@@H](O)[C@@H]2OC3=O (some centres not stated)	inactive
COc1ccc(/C=C/C(N)=O)cc1OC	inactive
C[C@@H]1C[C@@H](O)[C@@]23CO[C@]2(CO)CCC[C@@H]3[C@@]12C[C@@H](c1ccoc1)OC2=O	inactive
COc1cc(C(=O)OC[C@@]2(O)CO[C@@H](O[C@H]3[C@H](Oc4ccc(O)cc4)O[C@H](CO)[C@@H](O)[C@@H]3O)[C@@H]2O)cc(OC)c1O	inactive
O=C(/C=C/c1ccc(O)c(O)c1)O[C@H]1[C@@H]2C=CO[C@@H](O[C@@H]3O[C@H](CO)[C@@H](O)[C@H](O)[C@H]3O)[C@@H]2[C@@]2(CO)O[C@@H]12	inactive
COC(=O)C1=COC(OC2OC(CO)C(O)C(O)C2O)C2C(C)C(OC(C)=O)C(OC(=O)c3ccccc3)C12 (configuration not stated)	inactive

SMILES	Potency
C=C1CCC2[C@@](C)(C(=O)O)CCC[C@@]2(C)[C@@H]1CCc1ccoc1 (some centres not stated)	inactive
Cc1cc(CNC(=O)c2cc(C(=O)NCc3ccc(F)c(C)c3)ncn2)ccc1F	inactive
COc1ccc(OC)c(C2C(C#N)=C(N)Oc3n[nH]c(-c4ccc5ccccc5c4)c32)c1 (configuration not stated)	inactive
CC(=O)OC1CCC2(C)C(CCC3(C)C2CC=C2C4CC(C)(C)CCC4(C)CCC23C)C1(C)C(=O)O (configuration not stated)	inactive
N#Cc1cccc(-c2nc(-c3cccnc3)no2)c1	inactive
COC(=O)C(Cc1ccccc1)NC(=O)c1ccccc1 (configuration not stated)	inactive
C[C@@H]1C(=O)O[C@H]2[C@H]1CC[C@@]1(C)C(=O)C=C[C@@](C)(O)[C@H]21	inactive
O=C(Cc1ccccc1)OC[C@H]1O[C@H](O[C@H]2O[C@H](CO)[C@@H](O)[C@H](O)[C@H]2O)[C@H](O)[C@@H](O)[C@@H]1O	inactive
C=CC(C)(CC/C=C(\C)C(=O)OC)OC1OC(COC(=O)CC(C)(O)CC(=O)O)C(O)C(O)C1O (configuration not stated)	inactive
OC[C@H]1O[C@@H](OCc2ccccc2)[C@H](O[C@@H]2OC[C@@H](O)[C@H](O)[C@H]2O)[C@@H](O)[C@@H]1O	inactive
CCOC(=O)COc1ccc2c(c1)C[C@@H](NC[C@H](O)c1cccc(Cl)c1)CC2	inactive
CC/C=C/C(O)C(O)C1=C(C)C(=O)C2(O1)C(=O)NC(OC)(C(=O)c1ccccc1)C2O (configuration not stated)	inactive
COC(=O)C1=CO[C@@H](O[C@@H]2O[C@H](CO)[C@@H](O)[C@H](O)[C@H]2O)[C@@H]2[C@@H](C(=O)O)CC[C@H]12	inactive
CC1=CC23[C@H](C=C(C(=O)O)[C@@H]2COC(=O)[C@]3(O)CO)[C@@H]1C (some centres not stated)	inactive
O=C(O)C1(c2ccc(-c3ccc(Cl)c(Cl)c3)c(F)c2)CC1	inactive
Cc1[nH]c2ccccc2c1CC(=O)N[C@@H](Cc1ccccc1)C(=O)N(C)c1ccccc1	inactive
COC(=O)C1=COC(OC2OC(CO)C(O)C(O)C2O)C2C(C)CC(=O)C12O (configuration not stated)	inactive
C[C@H](/C=C/[C@@]1(O)[C@H](C)CC(=O)CC1(C)C)O[C@@H]1O[C@H](CO[C@@H]2OC[C@@H](O)[C@H](O)[C@H]2O)[C@@H](O)[C@H](O)[C@H]1O	inactive
C[C@@H]1CC[C@]2(C(=O)O)CC[C@]3(C)C(=CCC4[C@@]5(C)C[C@@H](O)[C@@H](O)C(C)(C)C5CC[C@]43C)C2[C@]1(C)O (some centres not stated)	inactive
